The panel holds about 83,000 compounds, 20% with a hit somewhere; the sample as a whole holds those more often.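 Each cell line was grown in a 96-well plate and treated with one concentration of compound for 48 hours. Values below 10 were considered active.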 A number with no mark means an inactive call. The source made the active and inactive calls.
Legend:
Experiment in all cases: NCI-60 one-dose screen, 48 h (100 = growth as untreated, 0 = no growth, -100 = all killed)
SR leukemia = test system: SR leukemia
RPMI-8226 leukemia = test system: RPMI-8226 leukemia
OVCAR-5 ovarian = test system: OVCAR-5 ovarian
OVCAR-4 ovarian = test system: OVCAR-4 ovarian
SK-OV-3 ovarian = test system: SK-OV-3 ovarian
IGROV1 ovarian = test system: IGROV1 ovarian
OVCAR-3 ovarian = test system: OVCAR-3 ovarian
HS 578T breast = test system: HS 578T breast
NCI/ADR-RES ovarian = test system: NCI/ADR-RES ovarian

Compound	growth (SR leukemia; 2.5 µM) [%]	growth (RPMI-8226 leukemia; 2.5 µM) [%]	growth (OVCAR-5 ovarian; 2.5 µM) [%]	growth (OVCAR-4 ovarian; 2.5 µM) [%]	growth (SK-OV-3 ovarian; 2.5 µM) [%]	growth (IGROV1 ovarian; 2.5 µM) [%]	growth (OVCAR-3 ovarian; 2.5 µM) [%]	growth (HS 578T breast; 2.5 µM) [%]	growth (NCI/ADR-RES ovarian; 2.5 µM) [%]	growth (SR leukemia; 12.5 µM)	growth (RPMI-8226 leukemia; 12.5 µM)	growth (OVCAR-5 ovarian; 12.5 µM)	growth (OVCAR-4 ovarian; 12.5 µM)	growth (SK-OV-3 ovarian; 12.5 µM) [%]	growth (IGROV1 ovarian; 12.5 µM)	growth (OVCAR-3 ovarian; 12.5 µM)	growth (HS 578T breast; 12.5 µM)	growth (NCI/ADR-RES ovarian; 12.5 µM)
CN(Cc1cnc2nc(N)nc(N)c2n1)c1ccc(C(=O)N[C@@H](CCC(=O)O)C(=O)O)cc1	32	33.9	41.1	93.4	75	38.7	54.2	27.4	29	–	–	–	–	–	–	–	–	–
CC/C(=C(\c1ccccc1)c1ccc(OCCN(C)C)cc1)c1ccccc1	–	–	–	–	–	–	–	–	–	-27.2% (active)	-38.1% (active)	-83.1% (active)	2.45% (active)	32.6	-20.4% (active)	-6.16% (active)	-70.9% (active)	-41.2% (active)

— PubChem BioAssay (NCI)
